Data from PubChem BioAssay (Tox21).
Results filed as inconclusive are left out. Active and inactive are the calls of the source. Unless noted, the call rests on the fitted dose curve; in most records, active means well fitted curve in the direction sought with a large enough effect in the repeat runs; inconclusive means weak or mixed curves; inactive means no such curve, though single readings can be large; an effect the other way counts as inactive or inconclusive.

Key:
[1] = qHTS assay to identify small molecule agonists of the TGF-beta/Smad signaling pathway - cell viability counter screen (AID 1346829); further: top concentration of the series differs between compounds; on the % scale 0 is the no-effect control and ±100 the full control effect; nearly all actives have a fitted effect of over 45% in size
Summary of the method: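 After overnight seating at 37 C and 5% CO2, reporter cells got compounds for 5 hr and FRET substrate for 2 hr; cell viability then came from CellTiter-Glo luminescence.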

[2] = qHTS assay to identify small molecule agonists of the TGF-beta/Smad signaling pathway (AID 1346859; active means well fitted activation curve with a large enough effect in the signal ratio in the repeat runs, not every such curve was filed as active; the % refers to the signal ratio; further: series mostly up to about 77 µM; on the % scale 0 is the no-effect control and ±100 the full control effect)
Summary of the method: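 Dual-wavelength fluorescence (460/530 nm emission) quantified beta-lactamase expression under the Smad binding element in HEK 293T cells following 5 hr compound treatment at 37 C.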

[3] = target: Thyrotropin-releasing hormone receptor (Homo sapiens) (UniProt P34981); assay: qHTS assay to identify small molecule agonists of the thyrotropin-releasing hormone receptor (TRHR) signaling pathway (AID 1346891; calls by dose curve;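 further: HEK293 cells expressing TRHR with calcium dye readout; series mostly up to about 58 µM; on the % scale 0 is the no-effect control and ±100 the full control effect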)
Chain of Thyrotropin-releasing hormone receptor (Homo sapiens) (P34981 whole entry, looked up): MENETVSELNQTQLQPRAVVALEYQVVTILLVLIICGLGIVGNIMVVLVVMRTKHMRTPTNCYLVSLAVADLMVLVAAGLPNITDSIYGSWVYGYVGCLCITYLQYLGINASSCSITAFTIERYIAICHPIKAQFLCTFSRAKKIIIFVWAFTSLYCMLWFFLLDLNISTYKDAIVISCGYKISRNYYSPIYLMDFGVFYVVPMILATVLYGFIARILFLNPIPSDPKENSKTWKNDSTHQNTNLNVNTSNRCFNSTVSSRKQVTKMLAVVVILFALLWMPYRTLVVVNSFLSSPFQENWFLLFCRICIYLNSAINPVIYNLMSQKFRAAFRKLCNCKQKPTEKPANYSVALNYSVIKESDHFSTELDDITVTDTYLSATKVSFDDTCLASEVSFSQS
Summary of the method: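 Kinetic fluorescence (3 min, 1 s intervals) reported intracellular calcium after compound transfer onto TRHR-Hek293 cells pre-loaded with dye for 2 h at 37 °C.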

[4] = Human pregnane X receptor (PXR) small molecule agonists, qHTS cell viability counter screen (AID 1346977); further: on the % scale 0 is the no-effect control and ±100 the full control effect; nearly all actives have a fitted effect of over 50% in size
Summary of the method: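 HepG2 cells stably carrying the PXR-Luc reporter are cultured with 5% charcoal-stripped FBS and treated with compounds for 24hr. CellTiter-Fluor is added at 23hr and fluorescence is read after 1hr.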

[5] = Caspase-3/7 induction in HepG2 cells by small molecules, qHTS assay (AID 1346978); further: on the % scale 0 is the no-effect control and ±100 the full control effect; nearly all actives have a fitted effect of over 15% in size
Summary of the method: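 Wild-type HepG2 cells (2,000/well) were settled 5 h at 37 C, 5% CO2, then exposed to compounds in DMSO for 17 h. Caspase-3/7 activity was read by luminescence 30 min after adding Caspase-Glo 3/7 reagent at room temperature.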

[6] = Caspase-3/7 induction in CHO-K1 cells by small molecules, qHTS cell viability counter screen (AID 1346979); further: on the % scale 0 is the no-effect control and ±100 the full control effect; nearly all actives have a fitted effect of over 35% in size
Summary of the method: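 Seeding: 1,500 CHO-K1 cells/well. Rest: 5hr, 37C. Treatment: compounds in DMSO, 16hr. Read: CellTiter-Fluor, 1hr, fluorescence.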

[7] = Caspase-3/7 induction in CHO-K1 cells by small molecules, qHTS assay (AID 1346980); further: on the % scale 0 is the no-effect control and ±100 the full control effect; nearly all actives have a fitted effect of over 15% in size
Summary of the method: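 Wild-type cells were seeded at 1,500 per well and settled 5 hr at 37 C, 5% CO2, then exposed to DMSO-dissolved compounds for 17 hr. Caspase-Glo 3/7 reagent was added, and luminescence was read after 30min at room temperature.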

[8] = Caspase-3/7 induction in HepG2 cells by small molecules, qHTS cell viability counter screen (AID 1346981); further: series mostly up to about 92 µM; on the % scale 0 is the no-effect control and ±100 the full control effect; nearly all actives have a fitted effect of over 30% in size
Summary of the method: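 Multiplexed with the caspase-3/7 assay: HepG2 cells, 16 hr compound treatment, CellTiter-Fluor viability detection by fluorescence.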

[9] = target: Nuclear receptor subfamily 1 group I member 2 (Homo sapiens) (UniProt O75469); assay: Human pregnane X receptor (PXR) small molecule agonists, qHTS assay (AID 1346982); further: nearly all actives have a fitted effect of over 35% in size; further: potency means the concentration at half of the fitted maximal effect; on activation: on the % scale 0 is the no-effect control and ±100 the full control effect
Chain of Nuclear receptor subfamily 1 group I member 2 (Homo sapiens) (O75469 whole entry, looked up): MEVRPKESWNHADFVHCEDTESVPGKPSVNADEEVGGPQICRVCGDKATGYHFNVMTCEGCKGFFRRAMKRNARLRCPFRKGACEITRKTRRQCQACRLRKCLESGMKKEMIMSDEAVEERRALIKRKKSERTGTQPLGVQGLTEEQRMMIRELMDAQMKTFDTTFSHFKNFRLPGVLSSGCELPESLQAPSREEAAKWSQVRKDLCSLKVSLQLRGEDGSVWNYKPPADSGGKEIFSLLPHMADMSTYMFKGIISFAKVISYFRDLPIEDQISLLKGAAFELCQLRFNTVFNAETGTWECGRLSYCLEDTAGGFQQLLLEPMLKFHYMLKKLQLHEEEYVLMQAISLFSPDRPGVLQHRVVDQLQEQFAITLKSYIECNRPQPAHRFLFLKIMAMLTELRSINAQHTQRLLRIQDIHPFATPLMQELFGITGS
Summary of the method: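 We seeded PXR-Luc HepG2 cells in assay medium containing 5% charcoal-stripped FBS, added compounds 5 hr later, incubated 24 hr, and read luminescence with ONE-Glo reagent.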

[10] = target: Cytochrome P450 2D6 (Homo sapiens) (UniProt P10635); assay: Cytochrome P450 Family 2 Subfamily D Member 6 (CYP2D6) small molecule antagonists: luciferase reporter qHTS assay (AID 1671196); further: nearly all actives have a fitted effect of over 50% in size; further: potency means the concentration at half of the fitted maximal effect; on activity change, negative = inhibition: series mostly up to about 120 µM; on the % scale 0 is the no-effect control and ±100 the full control effect
Chain of Cytochrome P450 2D6 (Homo sapiens) (P10635 whole entry, looked up): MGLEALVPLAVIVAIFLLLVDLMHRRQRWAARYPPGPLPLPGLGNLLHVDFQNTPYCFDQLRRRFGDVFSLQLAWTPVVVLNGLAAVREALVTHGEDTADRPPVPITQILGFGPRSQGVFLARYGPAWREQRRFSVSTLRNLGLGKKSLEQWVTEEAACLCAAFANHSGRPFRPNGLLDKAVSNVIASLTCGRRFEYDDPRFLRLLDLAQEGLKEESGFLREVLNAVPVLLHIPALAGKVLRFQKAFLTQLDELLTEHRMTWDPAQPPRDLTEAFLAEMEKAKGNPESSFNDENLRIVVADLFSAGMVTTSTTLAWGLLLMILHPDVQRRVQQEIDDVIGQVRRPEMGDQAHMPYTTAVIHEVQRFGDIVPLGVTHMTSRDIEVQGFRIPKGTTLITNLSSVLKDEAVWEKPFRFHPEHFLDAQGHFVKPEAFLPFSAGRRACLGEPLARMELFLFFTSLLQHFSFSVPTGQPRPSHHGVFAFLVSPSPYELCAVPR
Summary of the method: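 Luminescence (RLU), read 20 min after detection reagent, indicated CYP2D6 conversion of proluciferin to luciferin during a 1 h NADPH-dependent reaction at room temperature.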

[11] = target: Cytochrome P450 2C9 (Homo sapiens) (UniProt P11712); assay: Cytochrome P450 Family 2 Subfamily C Member 9 (CYP2C9) small molecule antagonists: luciferase reporter qHTS assay (AID 1671198); further: nearly all actives have a fitted effect of over 50% in size; further: potency means the concentration at half of the fitted maximal effect
Chain of Cytochrome P450 2C9 (Homo sapiens) (P11712 whole entry, looked up): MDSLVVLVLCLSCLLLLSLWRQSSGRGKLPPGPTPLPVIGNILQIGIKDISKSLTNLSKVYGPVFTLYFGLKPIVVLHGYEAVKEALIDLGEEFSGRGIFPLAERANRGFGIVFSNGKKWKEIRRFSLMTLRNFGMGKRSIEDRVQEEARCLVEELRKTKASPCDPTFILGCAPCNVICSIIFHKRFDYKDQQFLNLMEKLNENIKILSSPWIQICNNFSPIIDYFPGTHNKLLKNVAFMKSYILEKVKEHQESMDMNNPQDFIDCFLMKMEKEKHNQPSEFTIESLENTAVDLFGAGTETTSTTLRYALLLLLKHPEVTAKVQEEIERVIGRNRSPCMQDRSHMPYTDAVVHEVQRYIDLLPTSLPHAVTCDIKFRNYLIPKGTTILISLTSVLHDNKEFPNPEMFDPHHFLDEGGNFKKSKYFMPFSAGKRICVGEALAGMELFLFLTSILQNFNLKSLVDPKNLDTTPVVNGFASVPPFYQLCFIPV
Summary of the method: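 CYP2C9 activity was measured with a P450-Glo proluciferin substrate. Enzyme–substrate mix was held with compound for 10 min at room temperature, then NADPH regeneration solution was added for 1 h at 37C. Luciferin product was read as luminescence.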

[12] = target: Voltage-gated inwardly rectifying potassium channel KCNH2 (Homo sapiens) (UniProt Q12809); assay: Human Ether-a-go-go-Related Gene (hERG) channel small molecule antagonists: fluorescence cell-based qHTS assay (AID 1671200); further: nearly all actives have a fitted effect of over 50% in size; further: potency means the concentration at half of the fitted maximal effect
Chain of Voltage-gated inwardly rectifying potassium channel KCNH2 (Homo sapiens) (Q12809 whole entry, looked up): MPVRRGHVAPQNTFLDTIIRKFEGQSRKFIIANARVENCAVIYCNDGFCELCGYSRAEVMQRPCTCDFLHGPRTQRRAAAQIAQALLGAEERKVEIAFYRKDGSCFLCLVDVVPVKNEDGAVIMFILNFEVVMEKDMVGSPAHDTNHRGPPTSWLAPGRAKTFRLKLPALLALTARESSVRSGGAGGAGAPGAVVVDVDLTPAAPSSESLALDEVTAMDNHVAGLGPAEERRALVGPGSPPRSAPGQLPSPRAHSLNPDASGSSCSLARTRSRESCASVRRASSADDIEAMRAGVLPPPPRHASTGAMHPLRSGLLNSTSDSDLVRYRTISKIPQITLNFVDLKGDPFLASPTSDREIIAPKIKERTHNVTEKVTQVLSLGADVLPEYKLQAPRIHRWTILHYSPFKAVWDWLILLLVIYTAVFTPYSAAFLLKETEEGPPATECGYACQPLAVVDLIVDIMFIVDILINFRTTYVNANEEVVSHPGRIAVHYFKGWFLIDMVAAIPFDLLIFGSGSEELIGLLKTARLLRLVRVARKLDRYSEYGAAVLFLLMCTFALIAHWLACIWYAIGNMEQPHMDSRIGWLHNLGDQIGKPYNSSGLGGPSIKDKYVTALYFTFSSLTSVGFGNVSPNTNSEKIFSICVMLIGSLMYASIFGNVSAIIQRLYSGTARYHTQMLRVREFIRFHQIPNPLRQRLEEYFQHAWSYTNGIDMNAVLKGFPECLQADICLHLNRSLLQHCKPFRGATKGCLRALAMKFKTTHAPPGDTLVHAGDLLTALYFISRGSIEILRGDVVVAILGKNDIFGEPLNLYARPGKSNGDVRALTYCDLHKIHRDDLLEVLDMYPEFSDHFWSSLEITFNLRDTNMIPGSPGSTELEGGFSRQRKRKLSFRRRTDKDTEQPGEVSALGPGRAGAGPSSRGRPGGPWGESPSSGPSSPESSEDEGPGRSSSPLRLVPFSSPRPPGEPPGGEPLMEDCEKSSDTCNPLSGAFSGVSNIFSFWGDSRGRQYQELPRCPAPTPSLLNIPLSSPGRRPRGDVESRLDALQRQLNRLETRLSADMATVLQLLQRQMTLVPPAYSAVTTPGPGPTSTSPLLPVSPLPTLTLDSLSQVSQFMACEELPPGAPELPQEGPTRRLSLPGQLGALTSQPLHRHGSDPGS
Summary of the method: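 First, 1000 cells per well are seeded and cultured overnight at 37 C. Next, FluxOR II dye is loaded for 1 h at room temperature, protected from light. After 10 more minutes, stimulus is added and fluorescence is read.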

[13] = target: Cytochrome P450 3A4 (Homo sapiens) (UniProt P08684); assay: Cytochrome P450 Family 3 Subfamily A Member 4 (CYP3A4) small molecule antagonists: luciferase reporter qHTS assay (AID 1671201)
Chain of Cytochrome P450 3A4 (Homo sapiens) (P08684 whole entry, looked up): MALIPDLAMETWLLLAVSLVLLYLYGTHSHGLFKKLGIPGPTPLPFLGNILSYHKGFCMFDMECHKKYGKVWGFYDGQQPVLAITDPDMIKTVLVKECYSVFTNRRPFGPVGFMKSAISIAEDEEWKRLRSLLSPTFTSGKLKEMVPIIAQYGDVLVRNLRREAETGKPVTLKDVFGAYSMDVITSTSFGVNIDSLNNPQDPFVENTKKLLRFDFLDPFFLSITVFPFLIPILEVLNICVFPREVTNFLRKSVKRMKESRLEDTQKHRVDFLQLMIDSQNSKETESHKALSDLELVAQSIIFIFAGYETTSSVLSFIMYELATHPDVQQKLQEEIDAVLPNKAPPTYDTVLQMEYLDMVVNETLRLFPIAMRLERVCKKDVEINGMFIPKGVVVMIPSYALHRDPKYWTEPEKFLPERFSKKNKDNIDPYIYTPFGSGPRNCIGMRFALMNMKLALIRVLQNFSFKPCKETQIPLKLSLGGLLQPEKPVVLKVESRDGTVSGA
Summary of the method: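 Enzyme and proluciferin substrate are mixed with test chemicals for 10 min, then NADPH regeneration system drives turnover for 1 h at room temperature. A detection reagent halts the reaction; luminescence after 20 min gives relative activity.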

[14] = target: Nuclear receptor subfamily 1 group I member 2 (Rattus norvegicus) (UniProt Q9R1A7); assay: Rat pregnane X receptor (rPXR) activation by small molecules, qHTS assay (AID 1346983); conditions: rPXR luciferase reporter cells, One-Glo luminescence, 24 h; active compounds read high; further: on the % scale 0 is the no-effect control and ±100 the full control effect; nearly all actives have a fitted effect of over 20% in size
Chain of Nuclear receptor subfamily 1 group I member 2 (Rattus norvegicus) (Q9R1A7 whole entry, looked up): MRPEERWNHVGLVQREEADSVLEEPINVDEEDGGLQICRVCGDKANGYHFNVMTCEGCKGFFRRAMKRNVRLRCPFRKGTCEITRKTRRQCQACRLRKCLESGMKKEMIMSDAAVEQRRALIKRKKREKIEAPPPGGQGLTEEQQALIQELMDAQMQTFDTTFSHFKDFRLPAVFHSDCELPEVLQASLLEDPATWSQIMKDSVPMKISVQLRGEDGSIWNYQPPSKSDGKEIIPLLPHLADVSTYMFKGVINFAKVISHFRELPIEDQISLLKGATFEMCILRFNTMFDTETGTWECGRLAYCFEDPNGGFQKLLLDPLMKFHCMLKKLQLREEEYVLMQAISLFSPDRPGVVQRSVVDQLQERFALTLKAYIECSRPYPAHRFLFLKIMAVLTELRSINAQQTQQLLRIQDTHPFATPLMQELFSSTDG
Summary of the method: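 Cell-based rPXR luciferase reporter assay, 2,000 cells per well, rested 5hr at 37 C before compound addition in DMSO, then 24 hr at 37 C. One-Glo reagent was added and luminescence read after 30 min at room temperature.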

[15] = target: Nuclear receptor subfamily 1 group I member 2 (Homo sapiens) (UniProt O75469); assay: Human pregnane X receptor (PXR) activation by small molecules, qHTS assay (AID 1346985); further: potency means the concentration at half of the fitted maximal effect; nearly all actives have a fitted effect of over 40% in size
Summary of the method: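 DPX-2 cells (HepG2 co-transfected with a PXR response element and a CYP3A4-promoter luciferase construct) were seeded at 2,000 per well, rested 5 hr at 37C, then exposed to DMSO-dissolved compounds for 24 hr. Activation was read as luciferase luminescence.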

[16] = target: Cytochrome P450 1A2 (Homo sapiens) (UniProt P05177); assay: Cytochrome P450 Family 1 Subfamily A Member 2 (CYP1A2) small molecule antagonists: luciferase reporter qHTS assay (AID 1671199); further: nearly all actives have a fitted effect of over 50% in size; further: potency means the concentration at half of the fitted maximal effect
Chain of Cytochrome P450 1A2 (Homo sapiens) (P05177 whole entry, looked up): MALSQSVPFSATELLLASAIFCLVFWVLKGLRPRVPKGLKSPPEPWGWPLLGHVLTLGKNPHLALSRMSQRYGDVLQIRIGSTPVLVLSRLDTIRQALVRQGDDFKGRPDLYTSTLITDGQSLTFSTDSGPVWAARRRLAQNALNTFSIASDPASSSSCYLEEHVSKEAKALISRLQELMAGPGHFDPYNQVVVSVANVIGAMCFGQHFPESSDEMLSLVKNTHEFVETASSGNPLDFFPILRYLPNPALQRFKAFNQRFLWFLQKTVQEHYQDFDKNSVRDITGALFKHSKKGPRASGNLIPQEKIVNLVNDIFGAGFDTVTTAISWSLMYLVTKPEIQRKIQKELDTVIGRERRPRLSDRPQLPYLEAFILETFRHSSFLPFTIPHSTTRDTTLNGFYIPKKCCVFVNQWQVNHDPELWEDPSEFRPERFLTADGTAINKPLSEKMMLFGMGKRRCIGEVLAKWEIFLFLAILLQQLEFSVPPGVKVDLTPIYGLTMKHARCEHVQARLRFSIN
Summary of the method: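 CYP1A2 turnover of a luminogenic substrate was quantified after 1 h with NADPH regeneration at room temperature. Furafylline served as positive control.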

[17] = target: Cytochrome P450 2C19 (Homo sapiens) (UniProt P33261); assay: Cytochrome P450 Family 2 Subfamily C Member 19 (CYP2C19) small molecule antagonists: luciferase reporter qHTS assay (AID 1671197); further: nearly all actives have a fitted effect of over 65% in size; further: potency means the concentration at half of the fitted maximal effect
Chain of Cytochrome P450 2C19 (Homo sapiens) (P33261 whole entry, looked up): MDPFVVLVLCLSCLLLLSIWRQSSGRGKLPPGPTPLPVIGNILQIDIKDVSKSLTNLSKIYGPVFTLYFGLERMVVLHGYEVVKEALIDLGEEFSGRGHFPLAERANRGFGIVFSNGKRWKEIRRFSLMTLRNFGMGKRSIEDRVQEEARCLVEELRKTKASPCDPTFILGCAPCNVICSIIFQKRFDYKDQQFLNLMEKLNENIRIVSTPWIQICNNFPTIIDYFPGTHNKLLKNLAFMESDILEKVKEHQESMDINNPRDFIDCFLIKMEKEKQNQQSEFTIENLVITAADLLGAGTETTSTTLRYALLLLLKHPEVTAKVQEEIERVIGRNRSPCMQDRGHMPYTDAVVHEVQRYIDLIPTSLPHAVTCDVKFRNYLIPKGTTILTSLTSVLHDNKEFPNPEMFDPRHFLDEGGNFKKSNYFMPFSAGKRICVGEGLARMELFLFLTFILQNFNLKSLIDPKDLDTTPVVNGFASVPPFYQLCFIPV
Summary of the method: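 Inhibition of CYP2C19 was scored from loss of luminescence in a P450-Glo proluciferin substrate assay, NADPH-started and run 1 h at 37C, with ketoconazole as positive control.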

C[C@H]1[C@@H](c2ccccc2)NC(=O)N1C
inactive: outcome [1] | outcome [2] | outcome [3] | outcome [4] | outcome [5] | Potency [6] | outcome [7] | outcome [8] | Potency [9] | Potency [10] | Potency [11] | Potency [12] | Potency [13]

CCOC(CN1CCN(CC(C)C(=O)c2ccccc2)CC1)c1ccccc1 (stereo unspecified)
active: Potency [9] 14.6 µM | Potency [15] 10 µM | Potency [10] 0.213 µM | Potency [12] 10.4 µM
inactive: activity change, negative = cytotoxicity [1] -11.2% [at 15.8 µM] | activation [2] -2.36% [at 15.8 µM] | activation [3] 0.148% [at 11.8 µM] | caspase activation [5] 0.292% [at 19 µM] | activity change, negative = cytotoxicity [6] 0.23% [at 19 µM] | caspase-3/7 activation [7] 0.336% [at 19 µM] | activity change, negative = cytotoxicity [8] -1.17% [at 19 µM] | max activation [14] 1.41% | activity change, negative = inhibition [16] 12.6% [at 23.6 µM] | activity change, negative = inhibition [13] 51.9% [at 23.6 µM]

COc1ccc(CCO)cc1
inactive: outcome [1] | outcome [2] | outcome [4] | outcome [5] | Potency [6] | outcome [7] | outcome [8] | Potency [9] | Potency [10] | Potency [12]
active: Potency [17] 71 µM | Potency [11] 79.6 µM | Potency [16] 63.3 µM

CC1c2ccccc2CN1NC(=O)c1ccc(Cl)c(S(N)(=O)=O)c1 (stereo unspecified)
inactive: outcome [1] | outcome [2] | outcome [3] | outcome [4] | outcome [5] | Potency [6] | outcome [7] | outcome [8] | Potency [9] | Potency [10] | Potency [12] | Potency [13]

COS(=O)(=O)O
inactive: outcome [1] | outcome [2] | outcome [3] | outcome [4] | outcome [5] | Potency [6] | outcome [7] | outcome [8] | Potency [9] | Potency [10] | Potency [17] | Potency [11] | Potency [12] | Potency [13]

COC(=O)c1ccccc1C(=O)O
inactive: outcome [1] | outcome [2] | outcome [3] | outcome [4] | outcome [5] | Potency [6] | outcome [7] | outcome [8] | Potency [9] | Potency [10] | Potency [16] | Potency [12]

Cc1cccc(Cl)c1
inactive: outcome [1] | outcome [2] | outcome [3] | outcome [5] | Potency [6] | outcome [7] | outcome [8] | Potency [9] | Potency [10] | Potency [17] | Potency [11] | Potency [16] | Potency [12] | Potency [13]

CCCCOCC(C)O (stereo unspecified)
inactive: outcome [1] | outcome [2] | outcome [3] | outcome [4] | outcome [5] | Potency [6] | outcome [7] | outcome [8] | Potency [9] | Potency [10] | Potency [17] | Potency [11] | Potency [12] | Potency [13]
